Compound activity deposited in PubChem by several laboratories.
Cardio protect: cardioprotection against H2O2-induced cell death, primary screen, uHTS, H9c2 cells, ATPLite luminescence; protection from H2O2 cell death, % at 20 µM; 360,000 compounds, 0.63% hits; AID 588492, 2011; H9c2 cardiomyocytes, H2O2 injury protection, 2 h;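 active means compounds giving at least 50% protection of heart cells from peroxide-induced death in the single-dose screen, raw or plate-pattern-corrected value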;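 further: 0% = DMSO wells with peroxide and 100% = DMSO wells without peroxide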
Jurkat NFkB inh: inhibitors of induced NF-kB luciferase reporter, primary screen, TCR NF-kB activation inhibitor project, cell-based, luminescence, uHTS. Jurkat, PMA/ionomycin-induced NF-kB luciferase reporter. inhibition, % at 4 µM. 330,000 compounds, 0.53% hits. AID 435003, 2010; in the data active means inhibition above about 50%
Gli-Sufu antag: Gli-Sufu pathway antagonists, primary screen, luciferase luminescence, Sufu-KO-LIGHT cells, uHTS; 340,000 compounds, 0.74% hits; inhibition, % at 5 µM; Sufu-KO-LIGHT fibroblasts, Gli luciferase reporter luminescence;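 active means inhibition above about 55%, limit read from the data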;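 further: 0% = DMSO-treated cells and 100% = wells with medium but no cells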
H9c2 TAG inh: inhibitors of triacylglycerol accumulation, primary screen, cell-based, uHTS, fluorescence, H9c2. H9c2 cells, Nile Red lipid (TAG) fluorescence; cells loaded with 200 µM oleic acid. inhibition, % at 12.5 µM. 230,000 compounds, 0.66% hits. AID 651582, 2012;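 active means pattern-corrected inhibition of lipid staining of at least 50% with the nuclear-stain viability signal not falling by more than 50%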;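 further: 0% = DMSO wells and 100% = triacsin C control wells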
697 NFkB inh: inhibitors of PMA/ionomycin-induced NF-kB reporter, 697 cells, primary screen, B-cell NF-kB inhibitor project, cell-based, luminescence, uHTS; 330,000 compounds, 0.33% hits; 697 B-cell NF-kB luciferase reporter, 16 h; inhibition, % at 4 µM; AID 435022, 2010; in the data active means inhibition above about 35%
COUP-TFII inh: NR2F2 transcriptional activity inhibitors, primary screen, cell-based, luciferase reporter, HEK293T, luminescence; HEK293T NGFI-A luciferase reporter; inhibition, % at 8.6 µM; 370,000 compounds, 0.7% hits; AID 686940, 2013;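 active means inhibition above a per-plate cutoff, mean inhibition of test wells between control levels plus 3 SD, cut at about 38% in these data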;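 further: cells cotransfected with COUP-TFII expression vector driving the NGFI-A reporter; 0% = median of COUP-TF2 test wells and 100% = reporter-only cells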
Target sequence (P24468 whole entry, looked up): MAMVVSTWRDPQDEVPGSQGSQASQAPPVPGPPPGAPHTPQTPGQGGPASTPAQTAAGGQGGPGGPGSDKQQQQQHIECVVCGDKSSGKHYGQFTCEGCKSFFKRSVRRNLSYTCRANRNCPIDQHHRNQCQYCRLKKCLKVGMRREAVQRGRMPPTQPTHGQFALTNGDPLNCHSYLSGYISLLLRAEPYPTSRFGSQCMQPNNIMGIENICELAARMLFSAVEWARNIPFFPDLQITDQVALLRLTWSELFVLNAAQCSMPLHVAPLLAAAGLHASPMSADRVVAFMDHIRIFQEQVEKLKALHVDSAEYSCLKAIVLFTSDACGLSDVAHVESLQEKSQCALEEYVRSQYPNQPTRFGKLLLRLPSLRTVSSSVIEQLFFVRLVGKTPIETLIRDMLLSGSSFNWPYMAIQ
Gli antag conf: Gli-SUFU pathway antagonists, confirmation, single concentration, luciferase luminescence, Sufu-KO-LIGHT cells | shares compounds with Gli-Sufu antag | Gli luciferase reporter | inhibition, % at 5 µM | 2,500 compounds, 40% hits | AID 602428, 2012;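 active means mean inhibition at 5 µM reaching about 45%, limit read from the data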;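 further: plate controls were DMSO-treated cells for no effect and wells lacking cells for full effect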
Gli cytotox: cytotoxicity in Sufu-KO-LIGHT cells, confirmation, cytotoxicity control for Gli-SUFU antagonist project, cell-based, ATP luminescence, single concentration. shares compounds with Gli-Sufu antag. cytotoxicity, % at 5 µM. 2,500 compounds, 32% hits. AID 651994, 2013;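 active means mean cytotoxicity at 5 µM above about 25%, limit read from the data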;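 further: cells exposed to compound overnight for roughly 16 to 18 hours; plate controls were DMSO wells with cells for no effect and medium without cells for full effect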
Wnt3a cs: Wnt3a reporter signal inhibition, confirmation, counter-screen for Gli-SUFU antagonist project, Wnt-LIGHT cells, luminescence, single concentration | shares compounds with Gli-Sufu antag | Wnt3a-driven luciferase reporter | inhibition, % at 6.25 µM | 2,500 compounds, 20% hits | AID 651995, 2013;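 active means mean inhibition above about 25%, limit read from the data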
Starred values were filed as active, the others as inactive. In the library only some 2.6% were active in any assay of this set; here they are far more common.

What do the screens show for `CCn1c(=NC(=O)CS(=O)(=O)c2ccc(C)cc2)sc2cccc(OC)c21`?
Cardio protect: -14; Jurkat NFkB inh: 33; Gli-Sufu antag: 68*; H9c2 TAG inh: -41; 697 NFkB inh: -9; COUP-TFII inh: 0; Gli antag conf: 61*; Gli cytotox: 23; Wnt3a cs: 37*

Results for CCc1nnc(NC(=O)CCC(=O)NCc2ccccc2Cl)s1 ?
Cardio protect: 7; Jurkat NFkB inh: -3; Gli-Sufu antag: -3; 697 NFkB inh: 7; COUP-TFII inh: -14

What do the screens show for `S=c1[nH]nc(CSCCOc2ccc(Cl)cc2Cl)o1`?
Cardio protect: 1; Jurkat NFkB inh: -16; Gli-Sufu antag: 55; H9c2 TAG inh: 12; 697 NFkB inh: -49; COUP-TFII inh: 1; Gli antag conf: 15; Gli cytotox: 7; Wnt3a cs: -28

What do the screens show for `O=C(NCc1cc2ccccc2[nH]1)C1CCC(=O)N(CCCN2CCCC2=O)C1` (stereo not drawn)?
Cardio protect: 2; Jurkat NFkB inh: -10; Gli-Sufu antag: 59*; 697 NFkB inh: -22; COUP-TFII inh: -13; Gli antag conf: 14; Gli cytotox: 14; Wnt3a cs: -57

What do the screens show for `CCOC(=O)N1C(=O)C[C@](Sc2ccc(OC)cc2)(C(=O)N2CCN(C(C)=O)CC2)[C@H]1c1ccc(OC)cc1`?
COUP-TFII inh: -10

What do the screens show for `CCCC(=O)OC12CCCN(C1)/C(=C/c1cccc(N(C)C)c1)C2` (stereo not drawn)?
COUP-TFII inh: 1

Results for COc1ccc(C2=CC(=O)CC(c3ccc(OC)cc3)C2)cc1 (stereo not drawn) ?
Cardio protect: -8; Jurkat NFkB inh: -8; Gli-Sufu antag: -39; H9c2 TAG inh: -4; 697 NFkB inh: -9; COUP-TFII inh: -31

Results for COc1ccc(-n2nc(C(=O)c3cccs3)cc(-c3nc4ccccc4[nH]3)c2=N)cc1 ?
Cardio protect: -1; Jurkat NFkB inh: -7; Gli-Sufu antag: 98*; H9c2 TAG inh: -33; 697 NFkB inh: -147; COUP-TFII inh: -12; Gli antag conf: 3; Gli cytotox: -16; Wnt3a cs: -13

How did O=C(NC1CCCCN(Cc2cccc(C(F)(F)F)c2)C1=O)c1ccc(-c2ccccc2)cc1 (stereo not drawn) do in these assays?
COUP-TFII inh: 5

How did O=C(CN1C(=O)c2cccc3cccc1c23)N1CCN(c2ccccc2)CC1 do in these assays?
Cardio protect: 4; Jurkat NFkB inh: 1; Gli-Sufu antag: 93*; H9c2 TAG inh: -5; 697 NFkB inh: 22; COUP-TFII inh: 9; Gli antag conf: 21; Gli cytotox: 5; Wnt3a cs: -16

How did CCOc1ccc(NS(=O)(=O)c2ccc(C(=O)N3CCCC(C)C3)cc2)cc1 (stereo not drawn) do in these assays?
Cardio protect: -24; Jurkat NFkB inh: -1; Gli-Sufu antag: 57*; H9c2 TAG inh: -64; 697 NFkB inh: -20; COUP-TFII inh: 33; Gli antag conf: 27; Gli cytotox: 2; Wnt3a cs: -13

How did CC(C)(C)NC(=O)c1cccc(NC(=O)c2ccc(NC(=O)c3ccco3)cc2)c1 do in these assays?
Cardio protect: 74*; Jurkat NFkB inh: -18; Gli-Sufu antag: 75*; 697 NFkB inh: -13; COUP-TFII inh: 7; Gli antag conf: 18; Gli cytotox: 12; Wnt3a cs: -87

What do the screens show for `O=C(NCCc1ccccc1)OCc1cn(Cc2ccccc2Cl)nn1`?
COUP-TFII inh: 17

How did O=C(C1CCC(C(=O)N2CCCCC2)CC1)N1CCCCC1 (stereo not drawn) do in these assays?
Cardio protect: 9; Jurkat NFkB inh: 8; Gli-Sufu antag: -14; H9c2 TAG inh: -10; 697 NFkB inh: -10; COUP-TFII inh: -19

What do the screens show for `CC(O)CNc1nc2c(c(=O)n(C)c(=O)n2C)n1Cc1cccc(C(F)(F)F)c1` (stereo not drawn)?
Cardio protect: 8; Jurkat NFkB inh: -5; Gli-Sufu antag: 15; H9c2 TAG inh: -3; 697 NFkB inh: -5; COUP-TFII inh: -10

How did Cc1cc(C(C)(C)C)ccc1OCCn1ccnc1 do in these assays?
Cardio protect: -24; Jurkat NFkB inh: 7; Gli-Sufu antag: 55*; H9c2 TAG inh: 0; 697 NFkB inh: -15; COUP-TFII inh: 5; Gli antag conf: 30; Gli cytotox: 6; Wnt3a cs: -10

Results for COC(=O)C1=C(C)N(C)C(=NCc2ccc3c(c2)OCO3)NC1c1ccc(C(F)(F)F)cc1 (stereo not drawn) ?
COUP-TFII inh: 13

Results for COc1nc(N(C)C)nc(N(OC)S(=O)(=O)c2ccccc2Cl)n1 ?
Cardio protect: -2; Jurkat NFkB inh: -5; Gli-Sufu antag: 2; H9c2 TAG inh: -19; 697 NFkB inh: -23; COUP-TFII inh: -13

How did N#C/C(=N\Nc1ccc(Cl)cc1)C(N)=S do in these assays?
Cardio protect: -18; Jurkat NFkB inh: -14; Gli-Sufu antag: 60*; H9c2 TAG inh: -6; 697 NFkB inh: -72; COUP-TFII inh: 32; Gli antag conf: 59*; Gli cytotox: 12; Wnt3a cs: 32*

Results for Cc1ccc(C(=O)N/N=C\C=C\c2ccc(Br)cc2)cn1 ?
Cardio protect: 23; Jurkat NFkB inh: -9; Gli-Sufu antag: 51; 697 NFkB inh: -11; COUP-TFII inh: -15; Gli antag conf: 27; Gli cytotox: 5; Wnt3a cs: -4

Results for O=C(c1cc(-c2ccco2)nc2ccccc12)N1CCN(c2ccc(F)cc2)CC1 ?
Cardio protect: 0; Jurkat NFkB inh: 0; Gli-Sufu antag: 64*; 697 NFkB inh: -3; COUP-TFII inh: -2; Gli antag conf: 21; Gli cytotox: 34*; Wnt3a cs: -42

How did COc1ccc(CNC(=O)C2CCCN(c3nc4ccccc4o3)C2)cc1 (stereo not drawn) do in these assays?
COUP-TFII inh: -7

Results for CCn1c(-c2nonc2NC(=O)c2ccccc2)nc2ccccc21 ?
Cardio protect: -9; Jurkat NFkB inh: -32; Gli-Sufu antag: 70*; 697 NFkB inh: -129; COUP-TFII inh: 1; Gli antag conf: 27; Gli cytotox: 12; Wnt3a cs: 24
